Sa ugtP lethal: kills S. aureus RN4220 lacking UgtP; S. aureus RN4220 ugtP deletion, OD600 growth, 16 h; growth inhibition, % (concentration not given with the values); 330,000 tested, 0.54% active; in the data active = growth inhibition above about 68%;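 note: plate controls were untreated wells for no effect and antibiotic for full effect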
PriA SSB inh: blocks PriA binding to SSB C-terminal tail | inhibition, % at 33 µM | AlphaScreen SSBct-PriA binding, biotinylated peptide | 430,000 tested, 0.6% active; in the data active = inhibition mostly above about 37%, no sharp cut-off; inactive = mostly below about 20%;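 note: plate controls were negative control peptide for no effect and reference peptide for full effect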
Sa RN4220 lethal: S. aureus RN4220 growth inhibition; 330,000 tested, 0.33% active; OD600, 16 h; AID 1259311; inhibition, % (concentration not given with the values); in the data active = inhibition above about 85%;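 note: plate controls were untreated cells for no effect and reference antibiotic for full effect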
Mtb hypoxia rep: Mtb hypoxia fluorescent reporter inhibition; fluorescence inhibition, % (no concentration beside the values); M. tuberculosis hypoxia-regulated fluorescent reporter, fluorescence; 300,000 tested, 0.1% active; in the data active = fluorescence inhibition mostly above about 23%, no sharp cut-off; inactive = mostly below about 17%
Mtb bLac sens: beta-lactam sensitization of Mtb H37Rv; inhibition, % at 25 µM; M. tuberculosis H37Rv growth with meropenem, percent inhibition; 330,000 tested, 0.27% active; call rule not given here;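 note: growth measured after seven days incubation then overnight dye step; 0% = bacteria only wells and 100% = bacteria with antibiotic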
* = called active by the depositor; / = no result shown; + = active, no number; ! = not active in a repeat. Compounds with a hit are over-represented: about 1% of the library has one in this group of screens.

SMILES	Sa ugtP lethal	PriA SSB inh	Sa RN4220 lethal	Mtb hypoxia rep	Mtb bLac sens
c1ccc(C2=NNC(=NCc3ccc4c(c3)OCO4)SC2)cc1	-8	47*	0	-3	-5
CS(=O)(=O)N1CC(C(=O)NCC(F)(F)F)C1	/	5	/	/	/
Cc1cccc(C(=O)NN=C2CS(=O)(=O)N(C)c3ccsc32)c1	2	0	3	-4	/
O=C(c1csc(Nc2ccccc2)n1)N1CCN(Cc2ccc3c(c2)OCO3)CC1	/	+	/	/	/
CN1CCN(c2ccc([N+](=O)[O-])c(N3CCCC3)c2)CC1	/	58*	/	/	/
Cc1ccc(O)c(C(=O)CC(=O)c2ccccc2Cl)c1	99*	-7	100*	-11	92
Cc1ccccc1-c1nc(CSc2nc3c(c(=O)[nH]2)CCC3)c(C)o1	8	94*	10	11	-3
CCc1nnc(NS(=O)(=O)c2ccc(N3CCCn4c3nc3c4c(=O)[nH]c(=O)n3C)cc2)s1	/	5	/	/	/
COc1ccc(Cl)cc1C(=O)NCCC(O)c1cc(C)oc1C (stereo not given)	/	-68	/	/	/
CN(O)/C=c1/ccc2c(n1)C(=O)C=CC=2	2	/	4	/	100
O=C(/C=C/c1ccccc1)N1CCN(CCN2C(=O)c3cccc4cccc(c34)C2=O)CC1	98*	1	83	-3	100
COc1ccccc1N1CCN(c2cc(N3CCCC3)nc(C)n2)CC1	3	4	3	/	9
Cc1cnc2n(c1=O)C(CC(=O)N1CCN(c3cccc(Cl)c3)CC1)CS2 (stereo not given)	/	-11	/	/	/
O=C(O)c1cc(N2CCCC2)ccn1	/	-3	/	/	/
O=C(c1csc(Nc2ccccc2)n1)N1CCN(c2ccccc2F)CC1	/	26*	/	/	/
Cn1nc([N+](=O)[O-])nc1Sc1cccc2cccnc12	28	78*	2	-4	4
O=C(c1ccc(S(=O)(=O)N2CCOCC2)cc1)N1CCN=C1SCc1cccc([N+](=O)[O-])c1	/	-2	/	/	/
COc1ccccc1-c1cc2c(SCC(=O)Nc3ccccc3F)nccn2n1	/	-8	/	/	/
CC(=O)OCCNc1cc(N2CCN(C)CC2)c2noc3c2c1C(=O)c1ccccc1-3	1	70	-3	54*	/
COc1cccc(-c2c(-c3cc(OC)cc(OC)c3)n(C)c3ccc(-c4cnc(N5CCOCC5)nc4)cc23)c1	-10	4	4	45*	0
N#Cc1cccnc1N1CCC(CNC(=O)c2c(F)cccc2Cl)CC1	/	3	/	/	/
Cn1nc(N2CCC(C(=O)Nc3ccc4cn[nH]c4c3)CC2)ccc1=O	/	5	/	/	/
COc1cc(-c2cc(C(=O)NCC3CCCN3c3ccccc3)[nH]n2)cc(OC)c1OC (stereo not given)	/	59*	/	/	/
COc1ccc2nc(N3CC(C(=O)Nc4cccc5nc(C)ccc45)C3)sc2c1	/	-9	/	/	/
COc1ccccc1-c1nc(C#N)c(N2CCc3ccccc3C2)o1	-17	56*	4	4	22
SMILES	Sa ugtP lethal	PriA SSB inh	Sa RN4220 lethal	Mtb hypoxia rep	Mtb bLac sens
O=C(Nc1nnc(-c2ccccc2)o1)C1CC(=O)N(c2ccccc2)C1 (stereo not given)	/	44*!	/	/	/
CC(C)CC(=O)NC(=S)Nc1ccc(S(N)(=O)=O)cc1	/	0	/	/	/
Cc1ccc(S(=O)(=O)N2CCOCC2)cc1NC(=O)CSc1ccc(Cl)cc1	4	-4	3	3	0
O=C(Nc1nc(-c2ccccn2)cs1)c1ccc(Cl)c(S(=O)(=O)N2CCCC2)c1	/	61	/	/	/
CCSc1nnc(NC(=O)C2CC(=O)N(c3ccc(F)cc3)C2)s1 (stereo not given)	/	-6	/	/	/
CCCCN(CC)S(=O)(=O)c1ccc(C(=O)Nc2nnc(CSC)o2)cc1	17	12	47	5	/
O=C(CSc1ccc(-c2ccccn2)nn1)NCCc1ccccc1	/	81*	/	/	/
C=C1CC[C@@]2(O)[C@H]3Cc4ccc(O)c5c4[C@@]2(CCN3CC2CC2)[C@H]1O5	/	41*	/	/	-5
CC(=O)OCC1=C(C(=O)O)N2C(=O)C(NC(=O)Cn3nc(C(F)F)c(Cl)c3C)C2SC1 (stereo not given)	96*	-3	99*	/	34
Cc1cc(C)nc(NC(N)=NC(C)c2ccccc2)n1 (stereo not given)	94*	-10	6	24	-2
CCOc1ccccc1CNS(=O)(=O)c1ccc2[nH]c(=O)sc2c1	46	-8	4	/	5
CO/N=C(/C(=O)NC1C(=O)N2C(C(=O)O)=C(COC(C)=O)CSC12)c1csc(N)n1 (stereo not given)	/	8	/	/	/
O=C(NC(=S)NNC(=O)c1cnccn1)c1ccc(F)cc1	-7	42*	8	1	5
CC=C(C)C(=O)OC1c2c(ccc3ccc(=O)oc23)OC1C(C)(C)OC(=O)C(C)=CC (stereo not given)	97*	/	-4	18	/
CNC(=S)N=C(Nc1ccc(C)cc1)c1ccccc1	7	4	-1	9	/
COc1cccc(CNC(=O)c2c(O)nc3scc(C)n3c2=O)c1	/	-11	/	/	/
CN1/C(=C\C(=O)Nc2ccc(Br)cc2)C(C)(C)c2ccccc21	96*	0	94*	-2	97
CC1(S(=O)(=O)O)CC(=O)c2ccccc2C1=O (stereo not given)	13	83*	24	9	67
Nc1c(C(=O)NCCc2ccccc2)c2nc3ccccc3nc2n1N	/	2	/	/	/
O=C(CSc1ccc(NC(=O)c2ccco2)nn1)NCCc1ccccc1	/	6	/	/	/
CCCCn1c(=O)[nH]c(=O)c2c1nc(-c1ccc(-c3ccc(F)cc3)o1)n2C	5	4	6	37*	21
Nc1ccccc1Nc1cc(-c2ccccc2)nn1-c1cccc(Cl)c1	17	59*	-14	10	11
O=C(NC(=S)Nc1ccc(Br)c(Cl)c1)C1CC1	49	-16	-11	13	11
COC(=O)[C@@H]1C[C@H]2CC[C@H](O)C[C@H]2N1Cc1ccc(C(C)(C)C)cc1	/	101*	/	/	-7
CCN(CC)S(=O)(=O)c1ccc(C(=O)N=c2sc3cc4c(cc3n2C)OCO4)cc1	/	-9	/	/	/
SMILES	Sa ugtP lethal	PriA SSB inh	Sa RN4220 lethal	Mtb hypoxia rep	Mtb bLac sens
CC(=O)OCC1=C(C(=O)O)N2C(=O)C(NC(=O)CC(C)c3ccccc3)C2SC1 (stereo not given)	94*	-1	100*	/	10
O=C(Nc1nccs1)c1cccc(-n2ccc3ccccc32)c1	/	-4	/	/	/
CC(C)C(=O)N1CCc2ccc([N+](=O)[O-])cc2C1	/	20	/	/	/
O=C(NCCn1ccnc1C1CC1)Nc1cccs1	/	6	/	/	/
C(=C\c1nc(N2CCCC2)c2ccccc2n1)/c1ccccc1	-2	-67	14	45*	98
COc1ccccc1C(=O)NC(=S)NNC(=O)c1sc2ccccc2c1Cl	98*	-13	100*	-10	81
CCOc1ccc2nc(N3CCCCCC3)sc2c1	50	-19	7	14	85
O=C(COc1ccccc1)NC1C(=O)N2C(C(=O)O)=C(Cl)CSC12 (stereo not given)	101*	-8	101*	/	-8
COc1cc2ccccc2cc1C(=O)N(CCN(C)C)c1nc2c(OC)ccc(OC)c2s1	-30	46*	-10	-8	79
O=C(c1ccc(Oc2ccc([N+](=O)[O-])cc2)cc1)N1CCCCCC1	3	12	3	1	4
COc1ccc(/C=N/OCc2ccc(Br)cc2)c(OC)c1	/	/	/	/	51
O=c1cccnn1CCCNS(=O)(=O)c1cc(C(F)(F)F)ccc1Cl	/	-17	/	/	/
C=CCN(CC=C)S(=O)(=O)c1ccc(C(=O)NNC(=O)c2ccc(S(=O)(=O)N3CCOCC3)cc2)cc1	/	-8	/	/	/
Cc1nc(NC(=O)CSc2nnc(-c3ccc4c(c3)OCO4)o2)c(Cl)cc1Cl	1	-5	4	11	79
Cc1c(CCOC(=O)CC23CC4CC(CC(C4)C2)C3)sc[n+]1Cc1ccccc1	100*	-4	87	8	84
O=C(CC1CCCC1)N(Cc1cnc2ccccn12)c1ccccc1	/	11	/	/	/
